Results published in the supplement of paper PMC10127200.
Where a name gives a salt, the structure may show the parent alone.

How the values were obtained:
Assay in all cases: Euclidean distance of Cell Painting phenotypic profile (signed KS, 77 features) to DMSO centroid (dimensionless distance); 5 or 10 uM (library dependent); higher = stronger phenotypic change vs DMSO (phenoactivity)
Settings in all cases: 48 h
786-O = tested on: 786-O
Outline: (§1)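 Library compounds were applied at 10 or 5 uM, depending on the library, with 0.1% DMSO final, for 48 h to five cancer lines and a healthy fibroblast line. After staining, cells were imaged confocally at 20X across 9 fields per well, and Harmony extracted 77 features, each scored as a signed Kolmogorov-Smirnov statistic against vehicle wells on the same plate. Phenoactivity is the Euclidean distance between each profile and the median vehicle profile, with profiles first plate-position corrected, correlation-weighted and averaged over replicates at the top dose.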

A549 = tested on: A549
Outline: as §1

DU145 = tested on: DU145
Outline: as §1

FB = tested on: FB
Outline: as §1

HEPG2 = tested on: HEPG2
Outline: as §1

OVCAR4 = tested on: OVCAR4
Outline: as §1

| Structure (SMILES) | Euclidean distance (786-O) | Euclidean distance (A549) | Euclidean distance (DU145) | Euclidean distance (FB) | Euclidean distance (HEPG2) | Euclidean distance (OVCAR4) |
| --- | --- | --- | --- | --- | --- | --- |
| COc1ccc(Cn2ccc3ccc(C(=O)NO)cc32)cc1 | 1.83 | 1.18 | 1.25 | 2.16 | 1.5 | 0.415 |
| O=C(Nc1ccccc1)c1cc([N+](=O)[O-])ccc1Cl | 0.848 | 0.897 | 0.645 | 1.15 | 0.832 | 1.2 |
| CCN1CCN(C(=O)N[C@@H](C(=O)N[C@@H]2C(=O)N3C(C(=O)O)=C(CSc4nnnn4C)CS[C@H]23)c2ccc(O)cc2)C(=O)C1=O [Cefoperazone] | 1.77 | 0.776 | 0.917 | 1.45 | 0.854 | 1.24 |
| COc1cc2ncnc(Nc3ccc(F)c(Cl)c3)c2cc1OCCCN1CCOCC1 [Gefitinib (ZD1839)] | 2.03 | 2.48 | 2.47 | 1.24 | 1.6 | 1.64 |
| COc1c(N2C[C@@H]3CCCN[C@@H]3C2)c(F)cc2c(=O)c(C(=O)O)cn(C3CC3)c12 [Moxifloxacin] | 1.32 | 0.519 | 0.919 | 1.06 | 0.804 | 0.918 |
| CC(C)(C)NCC(O)COc1cccc2c1CC(O)C(O)C2 (stereo not given) [Nadolol] | 0.954 | 1.38 | 1.88 | 0.792 | 0.849 | 1.11 |
| O=C(O)c1cc(O)c2c(c1)[C@@H]([C@H]1c3cc(C(=O)O)cc(O)c3C(=O)c3c(O[C@@H]4O[C@H](CO)[C@@H](O)[C@H](O)[C@H]4O)cccc31)c1cccc(O[C@@H]3O[C@H](CO)[C@@H](O)[C@H](O)[C@H]3O)c1C2=O [Sennoside B] | 1.31 | 0.866 | 0.808 | 0.988 | 0.382 | 0.952 |
| Cc1c(Cc2ccc3ccccc3n2)c2cc(F)ccc2n1CC(=O)O | 1.27 | 1.14 | 0.888 | 1.16 | 2.13 | 1.52 |
| Cn1c(=O)c2c(ncn2CC(O)CO)n(C)c1=O (stereo not given) [Dyphylline] | 1.02 | 0.909 | 0.59 | 1.07 | 1.05 | 1.59 |
| C=CC(=O)Nc1cccc(Nc2nc(Nc3ccc(N4CCN(C(C)=O)CC4)cc3OC)ncc2C(F)(F)F)c1 | 1.04 | 0.866 | 0.799 | 1.01 | 0.62 | 0.883 |
| NC(=O)[C@@H]1CCCN1C(=O)[C@H](Cc1c[nH]cn1)NC(=O)[C@@H]1CCC(=O)N1 [Protirelin] | 1.34 | 0.937 | 0.758 | 1.31 | 0.44 | 0.947 |
| Cc1cnc(C(=O)O)c[n+]1[O-] [Acipimox] | 1.86 | 0.99 | 0.959 | 0.682 | 1.59 | 0.964 |
| O=S(=O)(O)CCSSCCS(=O)(=O)O [Dimesna] | 0.983 | 1.01 | 1.18 | 1.16 | 0.803 | 1.13 |
| O=c1[nH]c(=O)n([C@H]2C[C@H](O)[C@@H](CO)O2)cc1/C=C/Br [Brivudine] | 1.21 | 0.849 | 0.765 | 1.07 | 0.725 | 0.962 |
| OC(CNCC(O)C1CCc2cc(F)ccc2O1)C1CCc2cc(F)ccc2O1 (stereo not given) [Nebivolol] | 1.39 | 1.67 | 0.832 | 1.65 | 2.26 | 1.58 |
| CC1=NN(c2ccc(C)c(C)c2)C(=O)/C1=N\Nc1cccc(-c2cccc(C(=O)O)c2)c1O [Eltrombopag Olamine] | 1.58 | 1.04 | 1.13 | 2.4 | 1.69 | 1.49 |
| O=C(Nc1cccc(C2=NCCN2)c1)Nc1cccc(C2=NCCN2)c1 [Imidocarb dipropionate] | 1.26 | 1.66 | 1.76 | 1.4 | 1.23 | 1.75 |
| CCOc1nc2cccc(C(=O)O)c2n1Cc1ccc(-c2ccccc2-c2noc(=O)[nH]2)cc1 [Azilsartan] | 0.834 | 0.784 | 0.835 | 0.563 | 0.88 | 0.784 |
| COCCc1ccc(OCC(O)CNC(C)C)cc1 (stereo not given) [Metroprolol succinate] | 0.936 | 0.527 | 0.62 | 1.14 | 0.935 | 1.9 |
| CO[C@@H]1[C@@H](O[C@@H]2O[C@H](C)[C@@H](O[C@H]3C[C@@](C)(O)[C@@H](OC(=O)CC(C)C)[C@H](C)O3)[C@H](N(C)C)[C@H]2O)[C@@H](CC=O)C[C@@H](C)[C@@H](O)/C=C/C=C/C[C@@H](C)OC(=O)C[C@H]1OC(C)=O [Josamycin] | 1.22 | 1.07 | 0.712 | 1.59 | 1.01 | 1.06 |
| Cc1cc(C)nc(O)n1.O=C(Nc1ccc([N+](=O)[O-])cc1)Nc1ccc([N+](=O)[O-])cc1 [Nicarbazin] | 1.37 | 1.24 | 0.953 | 1.62 | 0.833 | 1.15 |
| Cc1ccnc(NS(=O)(=O)c2ccc(N)cc2)n1 [Sulfamerazine] | 1.24 | 0.793 | 0.847 | 0.862 | 0.67 | 1.2 |
| NCCc1ccc(O)c(O)c1 [Dopamine HCl] | 1.84 | 0.481 | 0.944 | 1.26 | 0.844 | 3.26 |
| COc1ccc(C(C)=O)c(O)c1 [Paeonol] | 1.07 | 0.755 | 0.885 | 0.979 | 0.302 | 1.58 |
| CN(C)/N=N/c1[nH]cnc1C(N)=O [Dacarbazine] | 1.42 | 0.981 | 1.94 | 1.25 | 2.73 | 0.871 |
